Among the data in PubChem BioAssay AID686978 (National Center for Advancing Translational Sciences (NCATS), 2013) are Potency values, retold here.

Among all 420,000 compounds or so, about 64,000 (15%) were called active. About 27% were inconclusive and are not listed. Calls follow the shape of the dose curve; as a rule, active = well fitted inhibition curve with a large enough effect; inconclusive = small, poorly fitted or top-dose-only effect; inactive = flat fitted curve, though single readings scatter. The list is a sample of the results. A call without a number means that no potency is given here.
Potency is read from the fitted curve at half-maximal effect.

A short description of this assay: qHTS for Inhibitors of human tyrosyl-DNA phosphodiesterase 1 (TDP1): qHTS in cells in absence of CPT. Also: nearly all actives have a fitted effect of over 55% in size. The following applies: DT40 Tdp1-/- hTDP1 cells, no CPT, ATP luminescence, 48 h; activity change, negative = growth inhibition: at 46.2 µM (top of the series). The procedure, abridged:
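Readout: luminescence from CellTiter-Glo after 30 min in the dark at RT. Cells: DT40 Tdp1-/- with stable hTDP1, 400/well. Exposure: compounds alone, ≥48 hr, 37 °C.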
(Quantitative high-throughput screening tests each substance at several concentrations.)
`COc1ccc(S(=O)(=O)N2CCN(C(=O)NC3CCCCC3)CC2)cc1`: the Potency result is “inactive”.
In the case of `C=CCn1c(COc2cccc3cccnc23)nnc1SCC(=O)OC`, the Potency entry was “inactive”.
Then `CCOCCc1c(O)nc(SCC(=O)NCc2ccco2)[nH]c1=O`, with “inactive”; and `O=C(CCSc1ccccc1)NCCSc1ccccn1`, with “inactive”.
As for `CC1(Oc2ccccc2-c2ccno2)CCN(Cc2ccc(-c3ccccc3)o2)C1` (stereo not drawn), the Potency is 23.1 µM (active).
Then `O=C(CSc1nc2ccccc2c(=O)n1-c1ccccc1F)N1CCOCC1`, with “inactive”.
For `CCOc1ccc(C2C3=C(CCCC3=O)N(CC(=O)O)C3=C2C(=O)CCC3)cc1` the value was “inactive”; for `CC(=O)NCCn1c(SCC(=O)Nc2ccc(C)cc2)nc2ccccc2c1=O`, “inactive”.
For `CCC(=O)Nc1nc(OC)cc(OC)n1` the value was “inactive”; for `Cc1cc(N)n2nc(-c3ccc(C(C)(C)C)cc3)cc2n1`, 25.9 µM (active); for `Fc1ccc(Nc2nnns2)cc1`, “inactive”.
Turning to `O=C(CNC1CCCCC1)NCC1(c2ccccc2)CCCC1`, the Potency is 23.1 µM (active).
Then `CC(C)OCCCNc1nc2c(c(=O)n(Cc3ccccc3F)c(=O)n2C)n1C`, with “inactive”; and `CC(C)(C)n1nnnc1C(c1ccc(F)cc1)N1CCN(Cc2ccc3c(c2)OCO3)CC1` (stereo not drawn), with “inactive”.
Then `CN1CCC(N(C)S(=O)(=O)c2ccc(NC(=O)c3cccc(C#N)c3)cc2)CC1`, with “inactive”; and `CCCCC[C@H]1CN(C2CCCCC2)C(=O)[C@@H]1CC(=O)NCc1ccc(OC)cc1`, with 10 µM (active).
In the case of `CC(OC(=O)CNC(=O)c1ccco1)C(=O)Nc1ccc(Cl)cn1` (stereo not drawn), the Potency entry is “inactive”.
Then `CC1(C)OC[C@@H](COC(=O)CCc2ccc(OC[C@@H](O)CNCCNC(=O)N3CCOCC3)cc2)O1`, with “inactive”.
Consider `CC(=O)NC(=O)c1ccccc1O`, for which the Potency result is “inactive”.
Then `Cc1nc(N)sc1N=Nc1c(C)n(C)n(-c2ccccc2)c1=O`, with “inactive”; and `O=c1oc2ccc(C#CC3(O)CCCCC3)cc2cc1-n1cc(-c2ccsc2)nn1`, with “inactive”.
Regarding `O=c1c(=O)n(Cc2c(F)cccc2Cl)ccn1Cc1ccccc1`, the Potency result was “inactive”.
Then `COc1ccc(CCNC(=O)C2CCCN2C(=O)Nc2ccccc2)cc1OC` (stereo not drawn), with “inactive”; and `CCOC(=O)c1c(C)[nH]c(C)c1S(=O)(=O)N(C)CC(=O)Nc1ccccc1C`, with “inactive”.
Then `Cc1nc2sccn2c(=O)c1S(=O)(=O)NCCc1ccccc1`, with “inactive”; and `COc1ccc(NC(=O)Cn2cc(C(=O)c3ccncc3)c(=O)c3cc(C)ccc32)cc1Cl`, with “inactive”; and `O=C(Nc1ccncc1)c1cc(-c2ccccn2)nc2ccc(Br)cc12`, with “inactive”.
Then `CC(=O)Nc1ccc(CN2CCC(Oc3ccc(C(=O)N4CCCC4)cc3)CC2)cc1`, with “inactive”.
For `Nc1ccc2c(c1)C(=Cc1cccnc1)c1ccccc1-2`, the Potency entry is “inactive”.
Then `COCCn1c(=O)c(-c2ccccc2)nc2cnc(N3CCOCC3)nc21`, with “inactive”; and `OC(CBr)CN1CCCCC1` (stereo not drawn), with “inactive”; and `Nc1nc2ncccn2c1-c1ccccc1`, with “inactive”.
For `[O-][n+]1ccc(OCc2ccccc2)cc1` the value was “inactive”.
Regarding `Cc1cc(C)c(C#N)c(SCc2ccccc2C(=O)O)n1`, the Potency result was “inactive”.
For `Cc1c(NC(=O)c2c([N+](=O)[O-])cnn2C)c(=O)n(-c2ccccc2)n1C`, the Potency result was “inactive”.
Take `CC(=O)c1ccc(NS(=O)(=O)c2ccc(-c3cc(C)no3)s2)cc1`: the Potency entry was “inactive”.
Then `CC(C)C(=O)Nc1nnc(SCC(=O)N2C(C)CCCC2C)s1` (stereo not drawn), with “inactive”; and `CCc1nn(-c2cc(Oc3cccc4ccccc34)nc(-c3ccccc3)n2)c(N)c1C#N`, with 16.4 µM (active); and `Cc1ccccc1NC(=O)c1ccccc1`, with “inactive”.
For `CC(=O)Nc1ccc(C(=O)NNC(=O)CCCCC(=O)NNC(=O)c2ccc(NC(C)=O)cc2)cc1` the value was “inactive”; for `O=C(Nc1ccccc1)c1ccc2c(c1)OCCCO2`, “inactive”; for `CC1CCN(S(=O)(=O)c2ccc3[nH]c(=O)ccc3c2)CC1`, “inactive”.
As to `CC(Nc1nc(C(F)(F)F)nc2ccccc12)c1cccs1` (stereo not drawn), the Potency is 20.6 µM (active).
Then `Cc1nn(-c2ccccc2)c(C)c1NC(=O)COc1ccc(Cl)cc1Cl`, with 9.2 µM (active); and `CCOc1ccccc1-n1c(SCC(=O)N2CCCC2)nnc1-c1ccoc1C`, with “inactive”; and `Cc1ccc(Nc2c(O)nc[nH]c2=O)cc1C`, with “inactive”.
Then `CC(=O)Nc1ccc(S(=O)(=O)N2CCN(CCCOc3cc(C)ccc3C)CC2)cc1`, with 18.4 µM (active).
For `Cc1ccccc1NC(=O)C1CCCN(C(=O)NCc2ccccc2)C1` (stereo not drawn) the value was “inactive”; for `CN(C)C(=O)c1ccc(NC(=O)COC(=O)c2cc3c(s2)CCCCC3)cc1`, “inactive”; for `O=C(NCCc1ccccc1)c1ccc2c(c1)N(Cc1ccc(F)cc1)C(=O)c1ccccc1S2(=O)=O`, 13 µM (active).
For `Cc1ccc(Nc2nc3ccccc3nc2-n2nc(C)cc2C)c(Cl)c1`, the Potency result was “inactive”.
Then `O=C(COC(=O)/C=C/c1cccc(Cl)c1)NCc1cccs1`, with “inactive”; and `O=[N+]([O-])c1ccc(N2CCOCC2)cc1`, with “inactive”; and `COc1ccc(S(=O)(=O)N2CCN(CC(=O)N3CCOCC3)CC2)cc1OC`, with “inactive”.
For `Cc1ccc(SCC(=O)NNC(=O)c2ccc(S(C)(=O)=O)cc2)cc1` the value was “inactive”; for `COC(=O)c1cc2occc2n1Cc1nc(-c2ccccc2C)oc1C`, “inactive”.
Then `COC(=O)c1ccc(CN2CCC(CO)(Cc3ccc(OC)cc3)CC2)cc1`, with “inactive”; and `CCOc1ccc(CNC(=O)C2CCCN(c3nnc(C)c4c(C)n(-c5ccccc5)nc34)C2)cc1` (stereo not drawn), with 18.4 µM (active); and `CCOC(=O)[C@]12CCCC=C1N(Cc1ccc(Cl)cc1Cl)C(=O)[C@H](CC(=O)N1CCCCC1)C2`, with 23.1 µM (active).
In the case of `O=C(C1=C(O)C(=O)N(CCOCCO)C1c1ccccn1)c1cccs1` (stereo not drawn), the Potency entry is “inactive”.
Consider `N#CC1=C(N)Oc2cc(N)ccc2C1c1ccccc1` (stereo not drawn), for which the Potency was 18.4 µM (active).
With `CCC(C(=O)NCc1ccccc1)n1c(Cc2cc(F)cc(F)c2)nc2ccccc21` (stereo not drawn), the Potency was 16.4 µM (active).
Then `CCNC(=O)c1cc2n(n1)CCCN(Cc1ccc(C)cc1)C2=O`, with “inactive”; and `O=C(NCc1cn2ccsc2n1)Nc1ccc(Cl)cc1`, with “inactive”; and `CN(Cc1ccccc1)c1ccc(/C=C/c2ccnc3ccccc23)cc1`, with 12.6 µM (active).
For `Cc1sc2ncnc(N3CCC(C(=O)Nc4nc5ccc(Cl)cc5s4)CC3)c2c1C` the value was 7.31 µM (active).
Then `CCOc1ccc(NC(=O)CN(C)CC(=O)NC(C)c2ccccc2)cc1OCC` (stereo not drawn), with “inactive”; and `Cn1cnnc1Sc1ccc(S(C)(=O)=O)cc1[N+](=O)[O-]`, with “inactive”; and `O=C(CN1CCOCC1)Nc1c(-c2ccccc2)c2cc(Br)ccc2[nH]c1=O`, with “inactive”.
As to `CN1CCN(C(=O)N2c3ccccc3CCc3ccccc32)CC1`, the Potency result was “inactive”.
Consider `Cc1nnc(NC(=O)CSc2nc(C3CCCCC3)nc3ccccc23)s1`, for which the Potency result is “inactive”.
Then `CC(C)CN1CC(C)C(=O)N(c2ccccc2)C1=S` (stereo not drawn), with “inactive”; and `Cc1ccc(C(=O)OC(C)CN2CCOCC2)cc1` (stereo not drawn), with “inactive”; and `CN(C)c1ccc(C=NCCc2ccc(S(N)(=O)=O)cc2)cc1`, with “inactive”.
Then `CCN(CC)C(=O)CSc1nnc(-c2ccc(S(=O)(=O)NCc3ccccc3Cl)cc2)o1`, with “inactive”; and `COc1cccc(NC(=S)N(Cc2ccc(C)cc2)Cc2ccccn2)c1`, with “inactive”.
For `CCCN(CC(=O)Nc1ccccc1C)C(=O)c1ccc2[nH]c3c(c2c1)CC(C)CC3` (stereo not drawn) the value was 20.6 µM (active).
For the molecule `CSc1ccc(Cl)c(C(=O)OCC(=O)N2CCNC2=O)c1`, the Potency entry was “inactive”.
As to `Cc1nn(C)c(Oc2ccccc2)c1[N+](=O)[O-]`, the Potency entry was “inactive”.
Then `CC1(C)C(=O)Nc2ccccc2N1C(=O)COC(=O)Cn1cnc2ccccc2c1=O`, with “inactive”; and `COc1ccc(/C=C2/SC(=O)N(CCCCCC(=O)Nc3ccccc3C(=O)O)C2=S)cc1`, with “inactive”.
In the case of `O=C(CN1C(=O)NC2(CCOc3ccccc32)C1=O)NCc1ccc(F)cc1` (stereo not drawn), the Potency entry is “inactive”.
For `COc1ccc(/C=N/NC(=O)Nc2ccc3nsnc3c2)c(OC)c1` the value was “inactive”.
Turning to `O=C(Nc1ccc2c(c1)OCCO2)C1CCCN(c2ncccn2)C1` (stereo not drawn), the Potency result was “inactive”.
For `C#CCCOC(=O)N1C2=NC(C(=O)OC)=C(C(=O)OC)[C@@H]3N(C)c4ccc(OC)cc4[C@]23C[C@H]1C(=O)OC` the value was “inactive”; for `O=C(COc1cc(Cl)c(Cl)cc1Cl)NCCc1ccccn1`, “inactive”; for `CCCCC(=O)Nc1nc(C)c(-c2csc(Nc3ccc(Cl)cc3)n2)s1`, 23.1 µM (active).
Then `CCOC(=O)C1=C(CSc2nccn2C)NC(=O)NC1c1ccc(OC)cc1` (stereo not drawn), with “inactive”; and `Cc1cc(-c2ccc(C)c(S(=O)(=O)N3c4ccccc4CC3C)c2)on1` (stereo not drawn), with 23.1 µM (active).
Then `Cc1ccc(OCC(=O)OC(C)CN(C)Cc2ccccc2)cc1` (stereo not drawn), with “inactive”; and `Cc1ccccc1CNC(=O)CSc1nnc(C)c2c(C)n(-c3ccccc3)nc12`, with “inactive”; and `CCOC(=O)c1ccc(N2C(=O)CC(N3CC(C)OC(C)C3)C2=O)cc1` (stereo not drawn), with “inactive”.
As to `Cc1c(NC(=O)C(C)Oc2cccc(Cl)c2)c(=O)n(-c2ccccc2)n1C` (stereo not drawn), the Potency entry was “inactive”.
Then `CCCCCCCCCCCCCCCC(=O)OC/C=C(C)/C=C/C=C(C)/C=C/C1=C(C)CCCC1(C)C`, with “inactive”; and `O=C(CC1C(=O)NCCN1CC(c1ccccc1)c1ccccc1)NCCc1cn[nH]c1` (stereo not drawn), with “inactive”.
For `CCOCCCNC(=O)C(=O)NCCCOCC` the value was “inactive”; for `CC(C)CNC(=O)C(=O)NCC(c1ccc2c(c1)OCO2)N1CCOCC1` (stereo not drawn), “inactive”; for `Cc1c(C(=O)N/N=C/c2ccccc2)[nH]c2c([N+](=O)[O-])cccc12`, 0.92 µM (active).
Then `O=C(OCC(=O)N1CCCC1)c1ccc(Cl)nc1`, with “inactive”.
As for `COc1cc(/C=C/C(=O)OCC(=O)N2CCOCC2)ccc1OCC#N`, the Potency result was “inactive”.
Take `O=C(N/N=C/c1c[nH]c2ccccc12)c1cc2ccccc2o1`: the Potency is 14.6 µM (active).
For `O=C(CN1C2CCC1CC(NC(=O)C1CC1)C2)NCc1ccccc1` (stereo not drawn) the value was “inactive”; for `CC(C)c1ccc(N2CC(C(=O)Nc3nccs3)CC2=O)cc1` (stereo not drawn), “inactive”.
